For some of these results: Potency and affinity values are given separately. The source made the active and inactive calls.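 How the source made its calls, unless noted: active means calcium signal ratio cut to more than 3 SD under the fully stimulated control mean yet still positive, in both repeats and the primary screen; inactive means the rest.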

The test system of assay [1] is TRPC4 beta (transient receptor potential cation channel C4), mouse. The experiment in a line: TRPC4 cation channel opening, retest – cell-based, Fluo4 calcium, HEK293 TRPC4beta/mu-opioid, duplicates, 10 µM, confirmation (AID 2426;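 active means fluorescence ratio normalized to control raised more than 50% in primary screen plus both repeat runs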). Conditions: Fluo4 calcium fluorescence, at 10 µM; stronger effect = higher value.
The subject of assay [2] is transient receptor potential cation channel C4 beta (TRPC4), mouse. As to the kind of experiment: TRPC4 cation channel opening, second retest – cell-based, second round, Fluo4, HEK293 TRPC4beta/mu-opioid, 1 µM, confirmation (AID 2461;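 active means primary screen active and over 50% activation in each of two duplicate runs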). The following applies: Fluo4 calcium fluorescence, at 1 µM; stronger effect = higher value.
Assay [3] relates to TRPC4 (transient receptor potential cation channel C4 beta), mouse. The experiment in a line: potentiation of DAMGO EC20 TRPC4 response – cell-based, second round, Fluo-4, HEK293 TRPC4beta/mu-opioid, 1 µM, confirmation (AID 2554;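 active means primary screen hit whose fluorescence ratio, in both repeats, exceeds the weak agonist control mean by 3 SD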). The following applies: DAMGO EC20, Fluo-4 calcium flux, at 1 µM; stronger effect = higher value. In general terms: Calcium flux is commonly read through the fluorescence of an indicator in the cells.

Assay [4] concerns TRPC4 beta (transient receptor potential cation channel C4), mouse. The experiment in a line: potentiation of DAMGO EC20 TRPC4 response – cell-based, Fluo-4, HEK293 TRPC4beta/mu-opioid, confirmation (AID 2555;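 active means primary screen hit whose calcium fluorescence ratio, in both repeats, exceeds the weak agonist control mean by 3 SD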). Conditions: DAMGO EC20, Fluo-4 calcium flux, at 10 µM; stronger effect = higher value.
The target of assay [5] is Short transient receptor potential channel 4 (Mus musculus) (UniProt Q9QUQ5). The experiment in a line: blockers of DAMGO-evoked TRPC4 calcium flux – cell-based, Fluo4, HEK293 TRPC4beta/mu-opioid, confirmation (AID 2636;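 active means calcium signal cut by more than 3 SD below the full-agonist control yet still positive, in both repeats and the earlier primary screen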). The following applies: at 10 µM; stronger effect = higher value.
Assay [6] shares this target. The experiment in a line: blockers of DAMGO-evoked TRPC4 calcium flux – cell-based, second round, Fluo4, HEK293 TRPC4beta/mu-opioid, 1 µM, confirmation (AID 2637).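 On inhibition: percent of integrated ratio relative to wells lacking test compound.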 The following applies: at 1 µM; stronger effect = higher value.
Assay [7] has the same target. As to the kind of experiment: calcium entry via TRPC4 opening agents – cell-based, HEK293 TRPC4/mu-opioid, Fluo-4 calcium, dose response (AID 434937;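 active means primary screen activator hit with a dose response curve and TRPC4 channel activation at any tested dose; inactive means no activation, no dose response, or not a primary hit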).
Assay [8] has the same target. The experiment in a line: potentiation of DAMGO-evoked TRPC4 calcium signal – cell-based, HEK293 TRPC4/mu-opioid, Fluo-4 calcium, EC20 DAMGO, dose response (AID 434941;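 active means earlier screen potentiator hit that boosts the TRPC4 ion channel at some dose, with a dose response; inactive means no potentiation, no dose response, or not a prior hit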;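 further: calcium entry triggered by an EC20 dose of DAMGO at the co-expressed mu-opioid receptor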).
Assay [9] addresses Short transient receptor potential channel 6 (Mus musculus) (UniProt Q61143). The experiment in a line: TRPC6 blockade by TRPC4 inhibitor hits – cell-based, HEK293, membrane potential dye, duplicate, selectivity assay for TRPC4 inhibitor project, confirmation (AID 434948;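 active means active in primary screen and both duplicates, each dropping signal beyond three positive-control SD with fluorescence still positive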). Conditions: HEK293 TRPC6, membrane potential dye fluorescence, at 10 µM, stimulated with maximal-effect acetylcholine; stronger effect = higher value.

Assay [10] has the same target. The experiment in a line: TRPC6 opening by TRPC4 activator hits – cell-based, HEK293, membrane potential dye, duplicate, selectivity assay for TRPC4 activator project, confirmation (AID 434950;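 active means membrane potential signal rise above negative control mean plus 3 SD in both duplicates, also active in the earlier TRPC4 screen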). Conditions: HEK293 TRPC6, membrane potential fluorescence, at 10 µM; activation: stronger effect = higher value; outcome: activation.
The target is the same in assay [11]. The experiment in a line: positive modulators of mouse TRPC6 channel – HEK293 cells, membrane potential dye, duplicate, selectivity assay for TRPC4 potentiator project, confirmation (AID 434952;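 active means compound raising the membrane signal above positive-control mean plus 3 SD in both repeats, and a primary screen hit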). The following applies: HEK293 TRPC6, membrane potential dye fluorescence, at 10 µM, maximal acetylcholine added after compound; stronger effect = higher value.
In assay [12] the target is Short transient receptor potential channel 4 (Mus musculus) (UniProt Q9QUQ5). The experiment in a line: calcium flux activators in TRPC4/5HT1a cells, counter-screen for TRPC4 activator project, cell-based, second counter screen, HEK293 TRPC4/5HT1a, Fluo-4 (AID 434977;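 active means calcium signal rise above buffer-control mean plus 5 SD in both duplicates, and also a hit in the primary screen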). Conditions: Fluo-4 calcium flux, at 10 µM; stronger effect = higher value.
Assay [13] can be described thus: serotonin-gated TRPC4 signal block – cell-based, second counter screen, HEK293 TRPC4/5HT1a, Fluo-4, counter-screen for TRPC4 inhibitor project, confirmation (AID 434978;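 active means primary screen active whose calcium signal fell more than 3 SD beyond the full-serotonin control mean in both duplicate plates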;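 on outcome: serotonin given first at submaximal then at maximal dose after compound preincubation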). Conditions: Fluo-4 calcium flux, at 10 µM, serotonin added to trigger calcium flux; stronger effect = higher value. On the technique in general: The purpose of a counterscreen is to sort out artefacts and off-target activity.

Assay [14] relates to TRPC4 (mouse), co-expressed with 5HT1a in HEK293. As to the kind of experiment: enhancement of serotonin-evoked TRPC4 response – cell-based, second counter screen, HEK293 TRPC4/5HT1a, Fluo-4, counter-screen for TRPC4 potentiator project, confirmation (AID 434979;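 active means signal rise over 3 SD above mean of control wells given weak agonist, in both repeats and first screen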). The following applies: Fluo-4 calcium flux, at 10 µM, serotonin added at its EC20 dose; stronger effect = higher value.
Assay [15] in a line: nonspecific calcium rise without TRPC4 – cell-based, HEK293 mu-opioid receptor line, counter-screen for TRPC4 activator project, confirmation (AID 449723;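 active means hit in primary screen, with calcium signal over 5 SD above buffer well mean in both duplicates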;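 further: counter screen cells carry the mu-opioid receptor alone and lack TRPC4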). Conditions: HEK293 mu-opioid cells, Fluo-4 calcium fluorescence, at 10 µM; stronger effect = higher value.
Assay [16] can be described thus: nonspecific potentiation of DAMGO calcium response – cell-based, HEK293 mu-opioid receptor line, counter-screen for TRPC4 allosteric potentiator project, confirmation (AID 449724;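 active means calcium signal rise more than 3 SD above the low-dose agonist control mean, in both duplicate plates and the primary screen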;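 further: HEK293 cells carrying mu-opioid receptor only with no TRPC4 channel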). The following applies: HEK293 mu-opioid receptor cells, Fluo-4 calcium flux, at 10 µM, compound added before EC20 DAMGO stimulus; stronger effect = higher value.
For assay [17], the target named is Short transient receptor potential channel 4 (Mus musculus) (UniProt Q9QUQ5). As to the kind of experiment: block of DAMGO-driven TRPC4 calcium entry – cell-based, HEK293 TRPC4/mu-opioid, Fluo-4 calcium, dose response (AID 434942;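 active means primary screen inhibitor hit that blocks the TRPC4 channel at some tested dose, yielding a dose curve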).

Chain of Short transient receptor potential channel 4 (Mus musculus) (Q9QUQ5 whole entry, looked up): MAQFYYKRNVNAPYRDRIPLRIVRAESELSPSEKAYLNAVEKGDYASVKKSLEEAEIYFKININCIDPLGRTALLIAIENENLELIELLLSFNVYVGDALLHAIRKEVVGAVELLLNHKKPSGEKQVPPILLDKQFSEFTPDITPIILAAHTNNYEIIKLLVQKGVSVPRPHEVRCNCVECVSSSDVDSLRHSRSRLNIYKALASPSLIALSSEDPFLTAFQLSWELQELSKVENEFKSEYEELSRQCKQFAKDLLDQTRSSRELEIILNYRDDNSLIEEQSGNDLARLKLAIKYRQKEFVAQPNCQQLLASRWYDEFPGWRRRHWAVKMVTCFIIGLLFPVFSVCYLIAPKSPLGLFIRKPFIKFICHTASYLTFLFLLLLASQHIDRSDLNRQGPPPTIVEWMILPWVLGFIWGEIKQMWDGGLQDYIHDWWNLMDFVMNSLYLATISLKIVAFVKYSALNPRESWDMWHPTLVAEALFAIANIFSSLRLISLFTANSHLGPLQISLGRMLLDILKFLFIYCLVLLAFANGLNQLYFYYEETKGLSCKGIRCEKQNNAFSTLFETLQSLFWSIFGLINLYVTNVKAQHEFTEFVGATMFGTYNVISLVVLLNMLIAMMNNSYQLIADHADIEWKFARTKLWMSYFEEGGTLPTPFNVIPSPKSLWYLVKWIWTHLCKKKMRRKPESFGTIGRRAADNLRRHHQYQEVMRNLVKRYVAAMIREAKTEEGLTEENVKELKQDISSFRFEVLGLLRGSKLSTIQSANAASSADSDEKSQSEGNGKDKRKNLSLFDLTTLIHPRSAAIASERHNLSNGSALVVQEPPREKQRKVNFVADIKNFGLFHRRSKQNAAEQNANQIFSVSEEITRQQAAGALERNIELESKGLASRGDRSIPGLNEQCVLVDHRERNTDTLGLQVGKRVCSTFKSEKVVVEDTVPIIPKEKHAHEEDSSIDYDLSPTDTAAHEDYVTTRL
Chain of Short transient receptor potential channel 6 (Mus musculus) (Q61143 whole entry, looked up): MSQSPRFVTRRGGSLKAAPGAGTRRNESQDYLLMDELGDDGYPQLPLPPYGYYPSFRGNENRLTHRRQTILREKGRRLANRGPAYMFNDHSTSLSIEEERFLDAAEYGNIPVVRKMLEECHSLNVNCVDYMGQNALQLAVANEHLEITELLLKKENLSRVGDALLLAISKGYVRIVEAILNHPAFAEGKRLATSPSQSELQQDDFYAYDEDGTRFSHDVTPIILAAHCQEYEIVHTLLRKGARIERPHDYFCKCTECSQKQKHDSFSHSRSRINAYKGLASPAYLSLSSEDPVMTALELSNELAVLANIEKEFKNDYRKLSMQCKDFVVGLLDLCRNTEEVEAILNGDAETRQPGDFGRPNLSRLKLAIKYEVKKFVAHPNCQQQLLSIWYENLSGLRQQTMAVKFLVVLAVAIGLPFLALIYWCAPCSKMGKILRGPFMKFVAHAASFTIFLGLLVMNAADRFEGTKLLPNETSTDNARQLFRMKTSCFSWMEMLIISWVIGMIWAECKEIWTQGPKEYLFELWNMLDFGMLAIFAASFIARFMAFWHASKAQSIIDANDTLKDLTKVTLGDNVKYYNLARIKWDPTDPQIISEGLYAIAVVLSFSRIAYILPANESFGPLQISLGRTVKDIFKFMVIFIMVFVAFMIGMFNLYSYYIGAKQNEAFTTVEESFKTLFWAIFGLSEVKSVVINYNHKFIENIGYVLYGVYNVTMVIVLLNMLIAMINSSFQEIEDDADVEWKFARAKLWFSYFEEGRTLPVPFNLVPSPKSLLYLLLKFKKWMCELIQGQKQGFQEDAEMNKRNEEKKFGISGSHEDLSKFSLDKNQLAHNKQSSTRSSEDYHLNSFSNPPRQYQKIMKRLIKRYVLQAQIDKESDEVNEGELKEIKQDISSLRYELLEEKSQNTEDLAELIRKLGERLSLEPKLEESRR

`Cc1cc(-c2csc3ncnc(N4CCN(C)CC4)c23)cc(C)c1C`: the result in assay [1], in assay [2], in [3], in assay [4], in assay [7] and in [8] was inactive. Also, the call in [9], in assay [10], in [11], in [12], in assay [14] and in [15] was inactive. The result in assay [16] was inactive. For the same molecule, the inhibition (commonly how much of the control response was suppressed) was 84% (active) in assay [5], 49% (active) in [6] and 16.6% (active) in assay [13].

Consider `Cc1cccc(-n2ccnc2CN2CCC(CO)(Cc3ccccc3)CC2)c1`, for which the outcome in assay [1], in assay [2], in [3], in [4], in [6] and in assay [7] was inactive. For the same molecule, the result in [8], in assay [9], in assay [10], in [11], in assay [12] and in [13] was inactive. The outcome in assay [14], in assay [15] and in [16] was inactive. Further, the inhibition in assay [5] was 70% (active).

Regarding `COc1cccc2cc(C(N)=O)/c(=N\NC(=O)c3ccccc3)oc12`, the outcome in assay [1], in assay [2], in assay [3], in [4], in [7] and in [8] was inactive. Also, the call in assay [9], in [10], in assay [11], in assay [12], in [14] and in [15] was inactive. The result in assay [16] was inactive. Further, the inhibition in assay [5] is 73% (active); in [6] it was 44% (active); in [13] it was 40.1% (active).

In the case of `O=C1COc2ccc(N3C(=O)C=CC3=O)cc2N1`, the result in assay [1], in [2], in [3], in assay [4], in assay [6] and in assay [7] was inactive. Also, the outcome in assay [8], in assay [9], in assay [10], in assay [11], in assay [12] and in assay [14] was inactive. Further, the outcome in [15] and in assay [16] was inactive. Also, the inhibition in assay [5] is 88% (active); in [13], 31.1% (active).

With `Cc1cc(Nc2cccc(O)c2)c2ccccc2n1`, the result in [1], in [2], in [3], in [4], in assay [6] and in assay [7] was inactive. The outcome in assay [8], in assay [10], in assay [11], in assay [12], in assay [13] and in assay [14] was inactive. For the same molecule, the result in assay [15] and in assay [16] was inactive. Moreover, the values for the inhibition in assay [5] and in assay [9] were 86% (active) and 55% (active), respectively.

`CC(C)Oc1cccc(C(=O)C2CCCN(Cc3cnn(C(C)C)c3)C2)c1` (stereo unspecified): the outcome in assay [1], in assay [2], in assay [3], in assay [4], in [7] and in assay [8] was inactive. Moreover, the outcome in assay [9], in [10], in assay [11], in assay [12], in assay [13] and in assay [14] was inactive. The result in assay [15] and in assay [16] was inactive. In addition, the inhibition in [5] is 93% (active); in [6] it was 47% (active).

For the molecule `O/N=C/c1ccccc1Oc1ccc(Cl)cc1`, the result in [1], in assay [2], in assay [3], in assay [4], in assay [6] and in assay [7] was inactive. The outcome in [8], in assay [9], in assay [10], in assay [11], in [12] and in assay [14] was inactive. The result in [15] and in assay [16] was inactive. The inhibition in assay [5] is 98% (active); in assay [13] it was 7.58% (active).

As to `CC(=O)Nc1ccc(S(=O)(=O)Nc2nc3ccc(C)cc3s2)cc1`, the result in assay [1], in [2], in [3], in assay [4], in [6] and in [7] was inactive. Besides, the result in assay [8], in assay [9], in assay [10], in assay [11], in assay [12] and in assay [13] was inactive. Besides, the result in assay [14], in assay [15] and in assay [16] was inactive. Besides, the inhibition in assay [5] is 65% (active).

For the molecule `CC(=O)c1ccc2c(c1)N(C)c1ccccc1S2`, the outcome in assay [1], in assay [2], in assay [3], in assay [4], in assay [6] and in [7] was inactive. Besides, the outcome in [8], in [9], in assay [10], in [11], in assay [12] and in assay [14] was inactive. Also, the outcome in assay [15] and in [16] was inactive. Moreover, the inhibition was 84% (active) in assay [5] and 36.8% (active) in assay [13].

Take `CCC(O)(c1ccc(OC)cc1)C(CN1CCOCC1)c1ccccc1` (stereo unspecified): the outcome in assay [1], in assay [2], in [3], in [4], in assay [7] and in assay [8] was inactive. Also, the outcome in assay [9], in [10], in [11], in [12], in assay [14] and in [15] was inactive. Moreover, the result in assay [16] was inactive. Further, the inhibition in assay [5] is 92% (active); in assay [6], 52% (active); in [13], 14.9% (active).

On to `C/C(N)=C(/C#N)C(=O)COC(=O)CC12CC3CC(CC(C3)C1)C2`, for which the outcome in [1], in assay [2], in assay [3], in [4], in assay [6] and in assay [7] was inactive. In addition, the outcome in assay [8], in assay [9], in [10], in assay [11], in [12] and in assay [14] was inactive. Moreover, the result in assay [15] and in assay [16] was inactive. The inhibition in assay [5] is 83% (active); in assay [13], 32.2% (active).

Take `COc1ccc(C2CC(c3ccccc3)Nc3nc(NC(=O)c4cccs4)nn32)cc1` (stereo unspecified): the outcome in assay [1], in assay [2], in assay [3], in assay [4], in assay [6] and in assay [7] was inactive. Moreover, the outcome in assay [8], in assay [9], in assay [10], in assay [11], in [12] and in assay [13] was inactive. The result in [14], in [15] and in assay [16] was inactive. Further, the inhibition in assay [5] was 95% (active).

Turning to `Cc1cccc2cc(CN(CCCN(C)C)C(=S)NCCc3ccccc3)c(=O)[nH]c12`, the result in [1], in assay [2], in assay [3], in assay [4], in assay [5] and in [6] was inactive. In addition, the outcome in assay [7], in assay [8], in assay [9], in [10], in assay [11] and in [12] was inactive. Further, the outcome in assay [13], in [14], in assay [15] and in assay [16] was inactive.

Regarding `Cc1cc(-c2ccc(C)c(S(=O)(=O)N3CCN(c4ccccn4)CC3)c2)on1`, the outcome in assay [1], in [2], in assay [3], in assay [5], in assay [6] and in [7] was inactive. Further, the result in assay [17], in [9], in [10], in assay [11], in assay [12] and in assay [13] was inactive. Also, the outcome in assay [15] and in [16] was inactive. In addition, the figures for the potentiation in assay [4] and in [14] were 18% (active) and 16.4% (active), respectively.

Consider `O=[N+]([O-])c1ccc(/C=N/Nc2nc(N3CCCCC3)nc(N3CCCCC3)n2)o1`, for which the result in assay [1], in assay [2], in assay [3], in assay [5], in [6] and in assay [7] was inactive. Also, the result in assay [17], in assay [9], in assay [10], in assay [11], in assay [12] and in [13] was inactive. Also, the result in [15] and in [16] was inactive. For the same molecule, the potentiation in assay [4] was 21% (active); in [14], 59.2% (active).

As to `O=C(Nc1cccc(Cl)c1)N1CCN(C/C=C/c2ccccc2)CC1`, the outcome in assay [1], in [2], in assay [3], in [4], in assay [5] and in assay [6] was inactive. In addition, the outcome in [7], in assay [17], in assay [9], in assay [10], in assay [11] and in assay [12] was inactive. For the same molecule, the outcome in assay [13], in assay [15] and in assay [16] was inactive. Also, the potentiation in assay [14] was 19.8% (active).
